Measurements reported in PubChem BioAssay (NCATS).
Several values for one entry are separate records, joined by “and”; a condition that tells them apart may be missing. Equal entries are not always repeated. Records with an inconclusive call do not appear. Activity calls are given as the source filed them. Calls come from the whole dose curve; as a rule, active = well fitted curve in the direction sought with a large enough effect; inconclusive = small, poorly fitted or top-dose-only effect, or another doubt; inactive = no such curve, though single readings can be large; an effect the other way counts as inactive or inconclusive.

Tests used:
HEK293 = test: Cytotoxic Profiling of Annotated Libraries Using Quantitative High-Throughput Screening (AID 1296008); conditions: Five cell lines viability, CellTiter-Glo ATP luminescence, 48-72 h; max response: stronger effect = lower value; note: nearly all actives have a fitted effect of over 60% in size; for max response: % is set by controls: 0 for no effect and ±100 for the full control effect
In short: (§1)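 Cytotoxicity was measured as CellTiter-Glo ATP luminescence, read after 10 min at room temperature. Compound treatment of the cells lasted 48 or 72 hr at 37 degrees Celsius in a qHTS format.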

HaCat [1] = test: as above; conditions: Five cell lines viability, CellTiter-Glo ATP luminescence, 48-72 h; max response: stronger effect = lower value
In short: as §1

NIH3T3 [2] = test: as above; conditions: Five cell lines viability, CellTiter-Glo ATP luminescence, 48-72 h; max response: stronger effect = lower value
In short: as §1

HACAT [3] = test: qHTS assay to identify novel small-molecules to repurpose for Merkel cell carcinoma treatment (AID 1296009); conditions: MCC and control cell lines, CellTiter-Glo viability, 72 h; at 44.8 µM (top of the series) unless noted; note: nearly all actives have a fitted effect of over 60% in size; note: potency is the fitted concentration of half-maximal effect
In short: (§2)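 Cell viability, measured as CellTiter-Glo luminescence, was normalized between DMSO and no-cell wells. The cells had been exposed to 8- or 11-point compound dilutions for 72 hr at 37 degree celsius.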

HEK293T = test: as above; conditions: MCC and control cell lines, CellTiter-Glo viability, 72 h; at 44.8 µM (top of the series) unless noted
In short: as §2

MCC-13 = test: as above; conditions: MCC and control cell lines, CellTiter-Glo viability, 72 h; series mostly up to 46 µM
In short: as §2

MCC-26 = test: as above; conditions: MCC and control cell lines, CellTiter-Glo viability, 72 h; series mostly up to 46 µM
In short: as §2

MKL-1 = test: as above; conditions: MCC and control cell lines, CellTiter-Glo viability, 72 h; series mostly up to 46 µM
In short: as §2

MKL-2 = test: as above; conditions: MCC and control cell lines, CellTiter-Glo viability, 72 h; series mostly up to 46 µM
In short: as §2

NIH3T3 [4] = test: as above; conditions: MCC and control cell lines, CellTiter-Glo viability, 72 h; at 44.8 µM (top of the series) unless noted
In short: as §2

UISO = test: as above; conditions: MCC and control cell lines, CellTiter-Glo viability, 72 h; series mostly up to 46 µM
In short: as §2

WaGa = test: as above; conditions: MCC and control cell lines, CellTiter-Glo viability, 72 h; series mostly up to 46 µM
In short: as §2

C33A = test: Primary qHTS to identify gynecologic anti-cancer compounds using libraries of approved drugs and bioactive compounds (AID 1345084); conditions: Gynecologic cancer cell panel viability, ATPlite luminescence, 48 h; series mostly up to 57.5 µM; note: % is set by controls: 0 for no effect and ±100 for the full control effect; nearly all actives have a fitted effect of over 55% in size
In short: (§3)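 Luminescence from the ATPlite ATP-monitoring reagent indicates viable cell number; lower signal means cytotoxicity. Cells received compound 16 h after seeding and were exposed for 48 h across five concentrations.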

CAOV3 = test: as above; conditions: Gynecologic cancer cell panel viability, ATPlite luminescence, 48 h; series mostly up to 57.5 µM
In short: as §3

CASKI = test: as above; conditions: Gynecologic cancer cell panel viability, ATPlite luminescence, 48 h; series mostly up to 57.5 µM
In short: as §3

CRL-7250 = normal cell line; test: Cytotoxic Profiling of Annotated Libraries Using Quantitative High-Throughput Screening (AID 1296008); conditions: Five cell lines viability, CellTiter-Glo ATP luminescence, 48-72 h; max response: stronger effect = lower value; note: nearly all actives have a fitted effect of over 60% in size; for max response: % is set by controls: 0 for no effect and ±100 for the full control effect
In short: as §1

TAB165 = test: qHTS profiling for inhibitors of Plasmodium falciparum proliferation (AID 504749); note: nearly all actives have a fitted effect of over 60% in size; note: potency is the fitted concentration of half-maximal effect;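 for activity, negative = inhibition: 0% = DMSO vehicle and full inhibition = artemisinin control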; conditions: P. falciparum in erythrocytes, SYBR Green DNA, 72 h; series mostly up to 28.7 µM
In short: (§4)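 SYBR Green fluorescence of parasite DNA, read after lysis and overnight dark incubation, measured growth over 72 h in erythrocyte culture at 0.3% parasitemia and 2.5% hematocrit. Data normalised to DMSO and 0.29 uM artemisinin, with plate-drift correction.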

W2 = test: as above; conditions: P. falciparum in erythrocytes, SYBR Green DNA, 72 h; series mostly up to 28.7 µM
In short: as §4

KB-3-1 = test: Cytotoxic Profiling of Annotated Libraries Using Quantitative High-Throughput Screening (AID 1296008); conditions: Five cell lines viability, CellTiter-Glo ATP luminescence, 48-72 h; max response: stronger effect = lower value; note: nearly all actives have a fitted effect of over 60% in size; for max response: % is set by controls: 0 for no effect and ±100 for the full control effect
In short: as §1

Clc1ccccc1N1CCNCC1
inactive: outcome (HEK293) | outcome (HaCat [1]) | outcome (NIH3T3 [2]) | outcome (HACAT [3]) | outcome (HEK293T) | outcome (MCC-13) | Potency (MCC-26) | Potency (MKL-1) | Potency (MKL-2) | outcome (NIH3T3 [4]) | Potency (UISO) | Potency (WaGa) | Potency (C33A) | outcome (CAOV3) | outcome (CASKI)

C#CC(O)(C=CCl)CC (centres undefined)
inactive: max response (CRL-7250) -0.331% | max response (HEK293) -13.2% | outcome (HaCat [1]) | outcome (NIH3T3 [2]) | outcome (HACAT [3]) | outcome (MCC-13) | Potency (MCC-26) | Potency (MKL-1) | Potency (MKL-2) | outcome (NIH3T3 [4]) | Potency (UISO) | Potency (WaGa) | Potency (C33A) | outcome (CASKI)

CC(C)=CC1C(C(=O)OCN2C(=O)C3=C(CCCC3)C2=O)C1(C)C (centres undefined)
inactive: Potency (TAB165) | Potency (W2) | max response (HEK293) -22.7% | outcome (HaCat [1]) | max response (KB-3-1) 2.15% | max response (NIH3T3 [2]) -1.87% | outcome (HACAT [3]) | outcome (MCC-13) | Potency (MCC-26) | Potency (MKL-1) | Potency (MKL-2) | Potency (UISO) | Potency (WaGa) | Potency (C33A) | outcome (CASKI)

C[C@H]1[C@@H]2Cc3ccc(O)cc3[C@@]1(C)CCN2C
inactive: max response (CRL-7250) -7.45% | max response (HEK293) -19.5% | max response (KB-3-1) -22% | outcome (NIH3T3 [2]) | outcome (MCC-13) | Potency (MCC-26) | Potency (MKL-1) | Potency (MKL-2) | outcome (NIH3T3 [4]) inactive [at 231 µM] | Potency (UISO) | Potency (WaGa) | Potency (C33A) | outcome (CAOV3) | outcome (CASKI)

CCN(CC)CCc1c[nH]c2ccccc12
inactive: max response (HEK293) -22% | max response (HaCat [1]) -3.07% | max response (KB-3-1) -19.3% | max response (NIH3T3 [2]) -2.44% | outcome (MCC-13) | Potency (MCC-26) | Potency (MKL-1) | Potency (MKL-2) | Potency (WaGa) | Potency (C33A) | outcome (CASKI)

C[C@]12CCC(=O)C=C1CC[C@@H]1[C@@H]2CC[C@@]2(C)[C@H]1CC[C@]2(C)O
inactive: max response (CRL-7250) 2.75% | outcome (HaCat [1]) | max response (KB-3-1) -6.95% and 1.16% | max response (NIH3T3 [2]) -3.69% | outcome (HACAT [3]) | outcome (MCC-13) | Potency (MCC-26) | Potency (MKL-1) | Potency (C33A) | outcome (CAOV3) | outcome (CASKI)

COC1CC(=C(c2cccs2)c2cccs2)C[N+](C)(C)C1 (centres undefined)
active: Potency (TAB165) 14.1 µM | Potency (MKL-1) 21.1 µM | Potency (MKL-2) 7.5 µM | Potency (WaGa) 11.9 µM
inactive: max response (CRL-7250) -1.67% | max response (HaCat [1]) 2.01% | max response (KB-3-1) 0.141% | max response (NIH3T3 [2]) 0.648% | outcome (MCC-13) | Potency (MCC-26) | Potency (C33A)

C[C@]12CC[C@H]3[C@@H](CCC4=CC(=O)CC[C@@H]43)[C@@H]1CC[C@@H]2OC(=O)CCc1ccco1
inactive: max response (CRL-7250) -3% | outcome (HaCat [1]) | max response (NIH3T3 [2]) -2.06% | outcome (HACAT [3]) | outcome (MCC-13) | Potency (MCC-26) | Potency (WaGa) | Potency (C33A) | outcome (CASKI)

CC(C(=O)c1ccccc1)N(C)C (centres undefined)
inactive: max response (CRL-7250) 3.38% | max response (HEK293) -1.39% | outcome (HaCat [1]) | max response (NIH3T3 [2]) -10.7% | outcome (HACAT [3]) | outcome (MCC-13) | Potency (MKL-1) | Potency (MKL-2) | Potency (UISO) | Potency (WaGa) | outcome (CASKI)

CCN[C@H](C)Cc1cccc(C(F)(F)F)c1
inactive: max response (CRL-7250) -0.312% | outcome (HaCat [1]) | max response (KB-3-1) -19.7% | max response (NIH3T3 [2]) -0.0448% | outcome (HACAT [3]) inactive [at 92 µM] | outcome (MCC-13) | Potency (MCC-26) | Potency (MKL-1) | Potency (MKL-2) | Potency (UISO) | Potency (WaGa) | Potency (C33A) | outcome (CASKI)

CCC(C)(C)c1ccc(O)cc1
inactive: Potency (TAB165) | Potency (W2) | outcome (HEK293) | max response (HaCat [1]) 2.15% | max response (KB-3-1) 14.4% | max response (NIH3T3 [2]) 3.56% | outcome (HEK293T) | outcome (MCC-13) | Potency (MCC-26) | Potency (MKL-1) | Potency (MKL-2) | Potency (UISO) | Potency (WaGa) | Potency (C33A) | outcome (CAOV3) | outcome (CASKI)

O=c1c(C2CC(c3ccc(-c4ccc(Br)cc4)cc3)Cc3ccccc32)c(O)sc2ccccc12 (centres undefined)
inactive: max response (CRL-7250) 0.288% | outcome (MCC-13) | Potency (MCC-26) | Potency (MKL-1) | Potency (MKL-2) | Potency (C33A) | outcome (CASKI)

CCCCCCC(=O)CCCCCC/C=C/C[C@@H](O)[C@H](O)[C@@](N)(CO)C(=O)O
inactive: Potency (TAB165) | max response (CRL-7250) -1.04% | max response (HEK293) -0.716% | max response (KB-3-1) 4.21% and -11.8% | max response (NIH3T3 [2]) 0.482% | outcome (MCC-13) | Potency (MCC-26) | Potency (MKL-1) | Potency (MKL-2) | Potency (UISO) | Potency (WaGa) | Potency (C33A) | outcome (CAOV3) | outcome (CASKI)

CCCCC/C=C\C/C=C\C/C=C\C/C=C\CCCC(=O)NCC(=O)O
inactive: activity, negative = inhibition (W2) 6.9% [at 2.67 µM] | max response (CRL-7250) -2.63% | max response (HEK293) -7.97% | max response (KB-3-1) -17.5% | outcome (NIH3T3 [2]) | outcome (MCC-13) | Potency (MKL-1) | outcome (NIH3T3 [4]) | Potency (UISO) | Potency (WaGa) | Potency (C33A) | outcome (CAOV3) | outcome (CASKI)

CC[N+]1(CC)CCC(OC(=O)C(O)(c2ccccc2)c2ccccc2)C1 (centres undefined)
inactive: max response (CRL-7250) -3.85% | max response (HEK293) 3.52% | outcome (HaCat [1]) | max response (NIH3T3 [2]) 4.46% | outcome (HACAT [3]) | outcome (MCC-13) | Potency (MKL-1) | Potency (MKL-2) | Potency (UISO) | Potency (WaGa) | Potency (C33A) | outcome (CAOV3) | outcome (CASKI)

C[C@]12CCC(=O)C=C1CC[C@@H]1[C@@H]2CC[C@]2(C)C(=O)CC[C@@H]12
inactive: Potency (TAB165) | Potency (W2) | max response (CRL-7250) -5.91% | max response (HaCat [1]) -13.1% | max response (KB-3-1) -6.1% | max response (NIH3T3 [2]) -1.13% | outcome (MCC-13) | Potency (MKL-1) | Potency (MKL-2) | Potency (C33A) | outcome (CAOV3) | outcome (CASKI)
